In one assay the test system is Hek293T. The assay can be described thus: Primary qHTS to identify gynecologic anti-cancer compounds using libraries of approved drugs and bioactive compounds (AID 1345084). Further: nearly all actives have a fitted effect of over 55% in size. Particulars: Gynecologic cancer cell panel viability, ATPlite luminescence, 48 h, control line for the selectivity index; series mostly up to 57.5 µM. The procedure, abridged:
(§1)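 Luminescence from the ATPlite ATP-monitoring reagent indicates viable cell number; lower signal means cytotoxicity. Cells received compound 16 h after seeding and were exposed for 48 h across five concentrations.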
For orientation: In qHTS, concentration-response curves come from the screen itself.

The test system of a further assay is JEG-3. The description is as above. Conditions: Gynecologic cancer cell panel viability, ATPlite luminescence, 48 h; series mostly up to 57.5 µM. An outline of the steps: as §1
The next assay concerns OV90. The assay is described as above. Particulars: Gynecologic cancer cell panel viability, ATPlite luminescence, 48 h; series mostly up to 57.5 µM. The procedure, abridged:
as §1
On the technique in general: Cellular ATP, detected with luciferase, serves as a proxy for viable cell number.

A further assay deals with PA-1. The assay is described as above. Particulars: Gynecologic cancer cell panel viability, ATPlite luminescence, 48 h; series mostly up to 57.5 µM. The procedure, abridged:
as §1

A further assay deals with SKOV3. Described as above. Conditions: Gynecologic cancer cell panel viability, ATPlite luminescence, 48 h; series mostly up to 57.5 µM. An outline of the steps: as §1
The next assay has as its system Tov-21-G. The description is as above. Particulars: Gynecologic cancer cell panel viability, ATPlite luminescence, 48 h; series mostly up to 57.5 µM. An outline of the steps: as §1
For a further assay, the system named is Tov112D. The description is as above. Conditions: Gynecologic cancer cell panel viability, ATPlite luminescence, 48 h; series mostly up to 57.5 µM. The procedure, abridged: as §1
A short description of assay [1]: Drug repurposing screens with cells derived from glioblastoma tumor samples (AID 1345199). Further: nearly all actives have a fitted effect of over 40% in size. Further: potency means the concentration at half of the fitted maximal effect. Particulars: GBM patient neurospheres viability, ATP luminescence, 48 h. The procedure, abridged:
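Four patient lines of CD133+ GBM neurospheres were screened at several concentrations; hits were retested in those lines plus three slower-growing GBM lines, using 48-hour treatment and ATP-based viability.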

Where [2] appears, read: at 45.9 µM (top of the series), tumour line B.
Where [3] appears, read: at 45.9 µM (top of the series), tumour line D.
The mark [4] stands for this setting: at 46 µM (top of the series), tumour line A.
Where [5] appears, read: at 21.2 µM (top of the series), tumour line B.

Records with an inconclusive call do not appear. A number with no mark means an inactive call. Activity calls are given as the source filed them. The call rests on the fitted dose curve; in most records, active means well fitted curve in the direction sought with a large enough effect; inconclusive means small, poorly fitted or top-dose-only effect, or another doubt; inactive means no such curve, though single readings can be large; an effect the other way counts as inactive or inconclusive.
On the % scale 0 is the no-effect control and ±100 the full control effect.

On to `Sc1ccccc1Cl`, for which the Potency result in the assay with Hek293T, in the assay with JEG-3, with OV90, in the assay with PA-1, with SKOV3 and with Tov-21-G was “inactive” each time. Besides, in the assay on Tov112D, the Potency result is “inactive”.
Consider `C[C@]12CC[C@H]3[C@@H](CCC4=CC(=O)CC[C@@]43C)[C@@H]1CC[C@@H]2C(=O)O`, for which the Potency result with Hek293T, in the assay with JEG-3, with OV90, in the assay on PA-1, with SKOV3 and in the assay with Tov-21-G was “inactive” throughout. Moreover, the Potency result in the assay with Tov112D is “inactive”.
Consider `CCN1CCCC1CNC(=O)C(O)(c1ccccc1)c1ccccc1` (stereo not given), for which the Potency result with Hek293T, in the assay with JEG-3, with OV90, in the assay on PA-1, with SKOV3 and in the assay on Tov-21-G was “inactive” throughout. In addition, the Potency entry in the assay on Tov112D was “inactive”.
With `CC(Cc1ccccc1)NCCCCl` (stereo not given), the Potency result in the assay on Hek293T, with JEG-3, in the assay with OV90, with PA-1, in the assay on SKOV3 and in the assay on Tov-21-G was “inactive” in each case. Moreover, the Potency result in the assay on Tov112D is “inactive”.
As for `CCC1(c2ccccc2)CCC(=O)NC1=O` (stereo not given), the Potency result in the assay with Hek293T, in the assay with JEG-3, with OV90, in the assay on PA-1, in the assay with SKOV3 and in the assay on Tov-21-G was “inactive” throughout. Moreover, the Potency result with Tov112D is “inactive”. Moreover, the activity, negative = cell killing in assay [1] (setting [2]) is -10.4%; in assay [1] (setting [3]) it was -10.3%; in assay [1] (setting [4]) it was -28.9%.
As for `ClCc1cccc(Cl)c1`, the Potency result with Hek293T, with JEG-3, with OV90, with PA-1, in the assay on SKOV3 and in the assay on Tov-21-G was “inactive” throughout. In the assay with Tov112D, the Potency entry is “inactive”.
Turning to `O=C1CN2CCOC2(c2ccccc2Cl)c2cc(Cl)ccc2N1` (stereo not given), the Potency result in the assay on Hek293T, with JEG-3, in the assay with OV90, in the assay with PA-1, in the assay on SKOV3 and in the assay on Tov-21-G was “inactive” each time. Further, in the assay with Tov112D, the Potency entry was “inactive”.
Consider `COc1cc(N)c(Cl)cc1C(=O)NC1CN2CCC1CC2` (stereo not given), for which the Potency entry with Hek293T, in the assay with JEG-3, in the assay on OV90, in the assay with PA-1, in the assay on SKOV3 and in the assay on Tov-21-G was “inactive” throughout. The Potency entry in the assay on Tov112D was “inactive”. Moreover, the activity, negative = cell killing in assay [1] (setting [2]) is -1.32%; in assay [1] (setting [3]) it was 1.82%.
As to `NCc1cccnc1`, the Potency result with Hek293T, in the assay with JEG-3, with OV90, with PA-1, in the assay with SKOV3 and with Tov-21-G was “inactive” each time. Also, in the assay with Tov112D, the Potency entry was “inactive”. Further, the activity, negative = cell killing is -7.53% in assay [1] (setting [2]), -1.09% in assay [1] (setting [3]) and -28.1% in assay [1] (setting [4]).
On to `CCOC(=O)C1(c2ccccc2)CCN(CCc2ccc(N)cc2)CC1`, for which the Potency entry with Hek293T, in the assay with JEG-3, with OV90, in the assay with PA-1, with SKOV3 and in the assay on Tov-21-G was “inactive” in each case. Further, the Potency result in the assay on Tov112D is “inactive”.
In the case of `Cc1cccc(Cc2cnc[nH]2)c1C`, the Potency result in the assay on Hek293T, with JEG-3, in the assay on OV90, in the assay on PA-1, with SKOV3 and in the assay on Tov-21-G was “inactive” in each case. The Potency result in the assay on Tov112D was “inactive”. For the same molecule, the values for the activity, negative = cell killing in assay [1] (setting [2]) and in assay [1] (setting [3]) were -15.8% and -4.57%, respectively. Further, the Potency in assay [1] (tumour line A) was 35.5 µM (active).
`CCN(CC)C(C)C(=O)c1ccccc1` (stereo not given): the Potency entry in the assay with Hek293T, in the assay on JEG-3, in the assay with OV90, in the assay on PA-1, with SKOV3 and with Tov-21-G was “inactive” in each case. The Potency result in the assay on Tov112D was “inactive”. The activity, negative = cell killing in assay [1] (setting [2]) was -5.61%; in assay [1] (setting [3]) it was -24.9%; in assay [1] (setting [4]), -22.4%.
As for `Oc1c(Br)cc(Br)cc1Br`, the Potency result in the assay on Hek293T, in the assay with JEG-3, in the assay with OV90, in the assay on PA-1, in the assay on SKOV3 and with Tov-21-G was “inactive” each time. Also, the Potency result in the assay with Tov112D is “inactive”. Moreover, the activity, negative = cell killing in assay [1] (setting [2]) was -7.26%; in assay [1] (setting [3]) it was 14.2%; in assay [1] (setting [4]), -28%.
`NC(=O)CN1CCCC1=O`: the Potency result with Hek293T, in the assay with JEG-3, with OV90, with PA-1, with SKOV3 and in the assay with Tov-21-G was “inactive” each time. The Potency entry with Tov112D is “inactive”. Also, the activity, negative = cell killing in assay [1] (setting [5]) was -8.16%; in assay [1] (at 21.2 µM (top of the series), tumour line D), -13%; in assay [1] (at 21.3 µM (top of the series), tumour line A), -16.4%.
For `C#C[C@]1(O)C=C[C@H]2[C@@H]3CCC4=CC(=O)CC[C@@H]4[C@H]3CC[C@@]21CC`, the Potency result in the assay on Hek293T, in the assay with JEG-3, with OV90, with PA-1, with SKOV3 and in the assay with Tov-21-G was “inactive” throughout. For the same molecule, the Potency result in the assay on Tov112D was “inactive”. Moreover, the activity, negative = cell killing in assay [1] (setting [2]) is -6.47%; in assay [1] (setting [3]), -10.7%.
In the case of `CCCC[N+]1(C)[C@@H]2CC(OC(=O)[C@H](CO)c3ccccc3)C[C@H]1[C@@H]1O[C@@H]12` (stereo not given in full), the Potency entry with Hek293T, in the assay with JEG-3, in the assay with OV90, in the assay on PA-1, in the assay with SKOV3 and with Tov-21-G was “inactive” in each case. Also, the Potency result in the assay with Tov112D was “inactive”. For the same molecule, the activity, negative = cell killing in assay [1] (setting [2]) is -7.47%.
On to `Nc1ccccc1C(=O)OCC(O)CO` (stereo not given), for which the Potency entry in the assay on Hek293T, with JEG-3, in the assay on OV90, in the assay with PA-1, in the assay with SKOV3 and in the assay on Tov-21-G was “inactive” in each case. The Potency result in the assay with Tov112D was “inactive”.
As to `C[C@]12CC[C@H]3[C@@H](CC=C4C[C@@H](O)CC[C@@]43C)[C@@H]1CC[C@@H]2O`, the Potency result in the assay on Hek293T, in the assay with JEG-3, in the assay with OV90, with PA-1, in the assay on SKOV3 and in the assay on Tov-21-G was “inactive” throughout. Further, the Potency entry in the assay on Tov112D is “inactive”. Moreover, the activity, negative = cell killing in assay [1] (setting [2]) is -14.5%. The Potency in assay [1] (tumour line A) is 11.2 µM (active).
As to `C[C@]12C=CC(=O)C=C1CC[C@@H]1[C@@H]2CC[C@@]2(C)[C@H]1CC[C@]2(C)O`, the Potency result in the assay with Hek293T, in the assay on JEG-3, in the assay on OV90, with PA-1, in the assay with SKOV3 and in the assay on Tov-21-G was “inactive” in each case. For the same molecule, the Potency entry in the assay with Tov112D was “inactive”. The activity, negative = cell killing in assay [1] (setting [2]) was -4.86%; in assay [1] (setting [3]) it was -22.4%.
For the molecule `COP(=S)(OC)Oc1ccc(S(N)(=O)=O)cc1`, the Potency result with Hek293T, in the assay on JEG-3, with OV90, in the assay on PA-1, with SKOV3 and in the assay on Tov-21-G was “inactive” in each case. The Potency result in the assay with Tov112D is “inactive”. The figures for the activity, negative = cell killing in assay [1] (setting [2]) and in assay [1] (setting [3]) were -9.2% and -4.94%, respectively.
As to `O=C(CCCN1CCC(n2c(=O)[nH]c3ccccc32)CC1)c1ccc(F)cc1`, the Potency result in the assay on Hek293T, with JEG-3, in the assay on OV90, in the assay on PA-1, with SKOV3 and in the assay on Tov-21-G was “inactive” in each case. The Potency entry in the assay on Tov112D is “inactive”. Besides, in assay [1] (setting [5]), the activity, negative = cell killing is -8.66%. Also, in assay [1] (tumour line A), the Potency is 5.62 µM (active).
Turning to `CCCCC1C(=O)NC(=O)N(C2CCCCC2)C1=O` (stereo not given), the Potency result in the assay on Hek293T, with JEG-3, with OV90, in the assay with PA-1, in the assay on SKOV3 and in the assay on Tov-21-G was “inactive” in each case. In the assay on Tov112D, the Potency result is “inactive”. Moreover, the activity, negative = cell killing in assay [1] (setting [2]) was 0.883%; in assay [1] (setting [3]), 0.724%; in assay [1] (setting [4]), -28.6%.
As to `COc1ccc2[nH]cc(CCN(C(C)C)C(C)C)c2c1`, the Potency entry in the assay with Hek293T, in the assay on JEG-3, in the assay on OV90, in the assay on PA-1, in the assay on SKOV3 and in the assay with Tov-21-G was “inactive” throughout. Further, in the assay with Tov112D, the Potency entry was “inactive”. The activity, negative = cell killing in assay [1] (at 108 µM (top of the series), tumour line B) was -6.42%; in assay [1] (at 108 µM (top of the series), tumour line D), -9.85%. In addition, the Potency in assay [1] (tumour line A) is 44.7 µM (active).
With `O=c1[nH]c2cc(Cl)ccc2n1C1CCNCC1`, the Potency entry in the assay on Hek293T, in the assay on JEG-3, with OV90, with PA-1, in the assay on SKOV3 and with Tov-21-G was “inactive” in each case. For the same molecule, the Potency result with Tov112D is “inactive”.

The record behind these values is PubChem BioAssay (NCATS).
